Among the data in ChEMBL document CHEMBL1961873, “Compounds: GSK PKIS; Assays: Nanosyn kinase panel” (2012) are inhibition values, retold here.

The term inhibition denotes the drop in the measured response relative to a control, in per cent.

For assay [1], the target named is T1, 3-phosphoinositide-dependent protein kinase 1 (Homo sapiens) (UniProt O15530).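 Note: values are mean inhibition of PDK1.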
T1 sequence (whole entry): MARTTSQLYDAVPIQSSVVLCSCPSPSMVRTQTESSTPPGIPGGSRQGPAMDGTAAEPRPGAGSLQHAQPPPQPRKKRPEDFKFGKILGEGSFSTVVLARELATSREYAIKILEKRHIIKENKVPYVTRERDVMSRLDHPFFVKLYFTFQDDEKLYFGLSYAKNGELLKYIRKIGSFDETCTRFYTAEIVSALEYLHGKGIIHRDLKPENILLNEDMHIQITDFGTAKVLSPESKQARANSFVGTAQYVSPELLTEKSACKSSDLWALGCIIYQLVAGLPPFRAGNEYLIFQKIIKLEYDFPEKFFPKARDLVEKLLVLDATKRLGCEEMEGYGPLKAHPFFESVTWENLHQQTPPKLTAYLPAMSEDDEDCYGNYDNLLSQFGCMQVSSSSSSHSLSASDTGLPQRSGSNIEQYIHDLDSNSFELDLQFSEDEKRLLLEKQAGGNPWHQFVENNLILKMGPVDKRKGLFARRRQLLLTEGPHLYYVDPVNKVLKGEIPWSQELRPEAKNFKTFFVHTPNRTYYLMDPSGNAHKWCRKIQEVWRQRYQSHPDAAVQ
The note with it: at 0.1 µM.

The target of assay [2] is cAMP-dependent protein kinase catalytic subunit alpha (Homo sapiens) (UniProt P17612). The settings on record: at 0.1 µM.
Assay [3] shares this target. The note with it: at 1 µM.
Assay [4] has as its target Protein kinase C alpha type (Homo sapiens) (UniProt P17252). The note with it: at 0.1 µM.
Assay [5] shares this target. The settings on record: at 1 µM.
In assay [6] the target is Protein kinase C beta type (Homo sapiens) (UniProt P05771). The settings on record: at 0.1 µM.
Assay [7] shares this target. The note with it: at 1 µM.
Assay [8] deals with Protein kinase C eta type (Homo sapiens) (UniProt P24723). The note with it: at 0.1 µM.
Assay [9] shares this target. The note with it: at 1 µM.
For assay [10], the target named is Protein kinase C gamma type (Homo sapiens) (UniProt P05129). The settings on record: at 0.1 µM.
Assay [11] shares this target. The note with it: at 1 µM.
Assay [12] deals with T2, Protein kinase C iota type (Homo sapiens) (UniProt P41743).
T2 sequence (whole entry): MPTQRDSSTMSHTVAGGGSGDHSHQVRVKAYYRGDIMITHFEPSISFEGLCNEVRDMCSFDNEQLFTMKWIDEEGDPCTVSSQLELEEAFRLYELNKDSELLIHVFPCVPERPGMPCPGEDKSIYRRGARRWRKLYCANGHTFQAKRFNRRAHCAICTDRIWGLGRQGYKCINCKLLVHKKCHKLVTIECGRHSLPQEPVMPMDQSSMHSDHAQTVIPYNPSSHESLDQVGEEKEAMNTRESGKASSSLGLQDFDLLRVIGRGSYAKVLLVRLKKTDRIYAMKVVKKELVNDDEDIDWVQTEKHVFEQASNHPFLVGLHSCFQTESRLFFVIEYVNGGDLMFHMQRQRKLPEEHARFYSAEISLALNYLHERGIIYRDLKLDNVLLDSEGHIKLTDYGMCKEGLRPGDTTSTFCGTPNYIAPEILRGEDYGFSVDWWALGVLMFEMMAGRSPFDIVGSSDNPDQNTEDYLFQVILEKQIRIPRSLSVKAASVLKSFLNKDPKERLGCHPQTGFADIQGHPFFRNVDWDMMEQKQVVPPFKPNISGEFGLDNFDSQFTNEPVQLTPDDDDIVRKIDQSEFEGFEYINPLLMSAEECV
The settings on record: at 0.1 µM.

Assay [13] deals with T2, Protein kinase C iota type (Homo sapiens). The settings on record: at 1 µM.
The target of assay [14] is Protein kinase C theta type (Homo sapiens) (UniProt Q04759). The note with it: at 0.1 µM.
Assay [15] has the same target. The settings on record: at 1 µM.
Assay [16] has as its target Protein kinase C beta type (Homo sapiens) (UniProt P05771). The settings on record: at 0.1 µM. The source holds these as a separate data set.
Assay [17] has the same target. The note with it: at 1 µM. The source holds these as a separate data set.
Assay [18] addresses T3, Serine/threonine-protein kinase D1 (Homo sapiens) (UniProt Q15139).
T3 sequence (whole entry): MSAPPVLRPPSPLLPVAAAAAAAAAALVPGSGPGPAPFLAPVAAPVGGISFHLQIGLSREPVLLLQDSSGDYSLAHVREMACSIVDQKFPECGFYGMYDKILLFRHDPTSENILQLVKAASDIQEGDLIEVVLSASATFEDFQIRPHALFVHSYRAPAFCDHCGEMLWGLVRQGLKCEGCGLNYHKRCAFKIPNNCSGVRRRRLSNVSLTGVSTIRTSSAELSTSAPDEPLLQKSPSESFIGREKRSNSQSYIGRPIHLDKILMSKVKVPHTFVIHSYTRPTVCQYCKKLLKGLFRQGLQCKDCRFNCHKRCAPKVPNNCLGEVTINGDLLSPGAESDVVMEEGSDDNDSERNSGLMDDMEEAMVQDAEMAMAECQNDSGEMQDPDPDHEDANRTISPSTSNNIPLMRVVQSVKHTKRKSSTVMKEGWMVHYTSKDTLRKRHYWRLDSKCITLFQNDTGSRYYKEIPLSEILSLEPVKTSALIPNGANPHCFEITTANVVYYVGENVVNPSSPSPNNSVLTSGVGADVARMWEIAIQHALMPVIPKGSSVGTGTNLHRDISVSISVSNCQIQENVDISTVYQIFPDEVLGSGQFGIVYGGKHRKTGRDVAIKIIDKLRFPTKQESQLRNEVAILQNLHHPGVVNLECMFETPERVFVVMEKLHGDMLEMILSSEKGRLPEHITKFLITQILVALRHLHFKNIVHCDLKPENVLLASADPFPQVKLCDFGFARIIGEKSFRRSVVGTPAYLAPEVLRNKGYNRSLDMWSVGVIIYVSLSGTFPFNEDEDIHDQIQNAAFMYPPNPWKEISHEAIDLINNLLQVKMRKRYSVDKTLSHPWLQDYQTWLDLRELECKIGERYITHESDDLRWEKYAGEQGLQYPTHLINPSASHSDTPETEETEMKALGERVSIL
The settings on record: at 0.1 µM.

Assay [19] concerns the target T3, Serine/threonine-protein kinase D1 (Homo sapiens). The settings on record: at 1 µM.
Assay [20] deals with T4, Serine/threonine-protein kinase D2 (Homo sapiens) (UniProt Q9BZL6).
T4 sequence (whole entry): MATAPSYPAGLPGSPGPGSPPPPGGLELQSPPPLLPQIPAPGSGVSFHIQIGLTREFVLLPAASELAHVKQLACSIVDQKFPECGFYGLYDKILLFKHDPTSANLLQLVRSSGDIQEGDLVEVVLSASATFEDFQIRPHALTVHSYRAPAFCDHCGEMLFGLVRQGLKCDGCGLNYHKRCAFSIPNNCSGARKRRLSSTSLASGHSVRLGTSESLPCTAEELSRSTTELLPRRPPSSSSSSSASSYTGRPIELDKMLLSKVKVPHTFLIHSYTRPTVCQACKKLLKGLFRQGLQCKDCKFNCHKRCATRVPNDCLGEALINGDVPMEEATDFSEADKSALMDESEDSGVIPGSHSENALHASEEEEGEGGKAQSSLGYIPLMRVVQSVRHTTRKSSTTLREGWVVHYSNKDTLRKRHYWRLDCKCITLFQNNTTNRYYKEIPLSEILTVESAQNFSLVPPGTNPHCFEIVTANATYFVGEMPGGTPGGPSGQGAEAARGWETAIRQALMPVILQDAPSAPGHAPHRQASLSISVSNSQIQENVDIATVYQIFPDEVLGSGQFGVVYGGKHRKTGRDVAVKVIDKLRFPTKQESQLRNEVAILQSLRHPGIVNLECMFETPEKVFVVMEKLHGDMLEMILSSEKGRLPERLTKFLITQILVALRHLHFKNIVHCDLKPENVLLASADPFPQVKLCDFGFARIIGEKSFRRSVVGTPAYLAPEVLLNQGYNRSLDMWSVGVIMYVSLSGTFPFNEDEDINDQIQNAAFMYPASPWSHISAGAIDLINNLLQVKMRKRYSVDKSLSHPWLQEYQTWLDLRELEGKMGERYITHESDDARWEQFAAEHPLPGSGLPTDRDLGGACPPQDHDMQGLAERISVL
The note with it: at 0.1 µM.

Molecules are shown by their SMILES.

Chain of Protein kinase C beta type (Homo sapiens) (P05771 2-671 limits assumed): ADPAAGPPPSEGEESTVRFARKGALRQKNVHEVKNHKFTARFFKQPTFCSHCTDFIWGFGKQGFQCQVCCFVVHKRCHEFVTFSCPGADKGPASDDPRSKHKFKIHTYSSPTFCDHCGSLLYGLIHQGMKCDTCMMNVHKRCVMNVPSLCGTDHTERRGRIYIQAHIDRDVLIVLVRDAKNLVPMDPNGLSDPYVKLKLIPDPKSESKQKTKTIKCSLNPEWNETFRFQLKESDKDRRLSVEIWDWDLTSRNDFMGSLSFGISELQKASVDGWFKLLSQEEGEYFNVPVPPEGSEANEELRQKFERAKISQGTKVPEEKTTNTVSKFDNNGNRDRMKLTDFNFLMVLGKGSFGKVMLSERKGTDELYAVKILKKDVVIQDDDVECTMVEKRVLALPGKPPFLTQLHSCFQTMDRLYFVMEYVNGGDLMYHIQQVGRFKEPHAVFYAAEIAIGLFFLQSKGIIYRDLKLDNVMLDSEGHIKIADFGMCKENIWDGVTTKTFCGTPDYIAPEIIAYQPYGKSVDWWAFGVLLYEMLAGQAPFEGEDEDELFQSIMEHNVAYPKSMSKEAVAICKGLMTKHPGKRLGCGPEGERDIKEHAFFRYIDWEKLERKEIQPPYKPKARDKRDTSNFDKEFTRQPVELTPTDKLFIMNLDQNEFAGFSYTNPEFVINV
Chain of Protein kinase C eta type (Homo sapiens) (P24723 whole entry): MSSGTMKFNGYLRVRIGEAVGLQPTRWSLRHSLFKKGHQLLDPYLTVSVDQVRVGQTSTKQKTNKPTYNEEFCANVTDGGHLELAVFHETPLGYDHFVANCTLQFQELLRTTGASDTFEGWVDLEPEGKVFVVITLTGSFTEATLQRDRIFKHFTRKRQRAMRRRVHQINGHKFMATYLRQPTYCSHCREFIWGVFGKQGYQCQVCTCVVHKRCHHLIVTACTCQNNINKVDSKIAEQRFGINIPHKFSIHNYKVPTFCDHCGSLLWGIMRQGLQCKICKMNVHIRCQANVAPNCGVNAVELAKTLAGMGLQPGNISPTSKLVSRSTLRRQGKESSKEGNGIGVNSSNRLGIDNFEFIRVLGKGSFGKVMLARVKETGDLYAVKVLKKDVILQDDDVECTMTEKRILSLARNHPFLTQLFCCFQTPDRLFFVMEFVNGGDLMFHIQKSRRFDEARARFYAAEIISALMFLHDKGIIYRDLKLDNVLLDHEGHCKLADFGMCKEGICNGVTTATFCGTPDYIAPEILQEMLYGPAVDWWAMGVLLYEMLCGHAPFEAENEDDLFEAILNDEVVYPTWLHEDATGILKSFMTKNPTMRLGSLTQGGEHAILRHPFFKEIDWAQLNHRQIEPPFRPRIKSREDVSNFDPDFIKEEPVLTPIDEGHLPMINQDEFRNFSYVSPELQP
Chain of Protein kinase C theta type (Homo sapiens) (Q04759 whole entry, looked up): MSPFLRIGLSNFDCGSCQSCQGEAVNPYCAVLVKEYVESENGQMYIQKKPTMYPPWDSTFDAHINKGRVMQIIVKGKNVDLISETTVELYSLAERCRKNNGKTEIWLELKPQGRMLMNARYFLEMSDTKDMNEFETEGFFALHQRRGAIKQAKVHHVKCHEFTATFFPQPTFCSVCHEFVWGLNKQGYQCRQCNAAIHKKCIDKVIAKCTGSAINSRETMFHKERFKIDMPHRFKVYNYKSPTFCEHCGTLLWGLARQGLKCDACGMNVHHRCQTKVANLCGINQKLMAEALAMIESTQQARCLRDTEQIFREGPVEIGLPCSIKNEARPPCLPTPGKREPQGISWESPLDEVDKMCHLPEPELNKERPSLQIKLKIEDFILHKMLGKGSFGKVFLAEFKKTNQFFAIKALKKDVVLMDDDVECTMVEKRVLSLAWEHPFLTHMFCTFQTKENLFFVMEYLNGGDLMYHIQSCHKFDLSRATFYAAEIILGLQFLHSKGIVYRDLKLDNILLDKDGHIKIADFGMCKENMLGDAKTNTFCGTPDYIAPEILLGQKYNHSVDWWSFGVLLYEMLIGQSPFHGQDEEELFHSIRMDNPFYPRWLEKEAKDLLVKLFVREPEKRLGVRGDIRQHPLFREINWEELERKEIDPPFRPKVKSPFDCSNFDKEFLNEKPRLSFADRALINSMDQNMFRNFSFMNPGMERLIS

In the case of `COc1cccc(-n2ncc3c(N/N=C/c4cccc(F)c4)ncnc32)c1`, the inhibition in assay [1] was 1.33%; in [2], -1.81%; in assay [3], -1.91%; in assay [4] it was -3.02%; in [5] it was -2.41%; in assay [6], 0.85%. In addition, the inhibition worked out at 1.36% in [7]; 0.06% in assay [8]; 3.37% in [9]; 2.4% in assay [10]; 1.92% in assay [11]; 1.95% in assay [12]. In addition, the inhibition in assay [13] was 1.9%; in assay [14], 0.55%; in assay [15] it was 2.23%; in [16], 1.7%; in assay [17] it was 3.14%; in [18], -1.15%. In addition, the inhibition was 0.28% in [19] and -1.06% in assay [20].
Turning to `COc1ccc(-c2ccncc2)cc1C(N)=O`, the inhibition in assay [1] is 1.13%; in assay [2], 2.54%; in assay [3], 3.05%; in assay [4], 1.07%; in assay [5], 1.9%; in assay [6], -0.74%. The inhibition worked out at 0.96% in assay [7]; 3.72% in [8]; 6.14% in assay [9]; 2.34% in assay [10]; 1.71% in assay [11]; 0.36% in assay [12]. Moreover, the inhibition in [13] is 1.27%; in [14] it was 2.73%; in assay [15], 4.84%; in assay [16] it was 0.88%; in assay [17] it was 2.35%; in assay [18], 5.51%. Besides, the inhibition in assay [19] was 15.2%; in assay [20], 4.91%.
In the case of `NC(=O)c1ccc(-c2nc(-c3ccccn3)c(-c3ccc4c(c3)OCO4)[nH]2)cc1`, the inhibition in [1] was 2.65%; in assay [2] it was 1%; in assay [3] it was 2.8%; in assay [4], 1.23%; in assay [5], 3.42%; in assay [6] it was -0.16%. The inhibition in assay [7] is 2.78%; in assay [8], -0.32%; in [9], -0.29%; in assay [10] it was -0.15%; in assay [11], 3.47%; in [12], 0.81%. Further, the inhibition was -0.05% in assay [13]; 0.77% in [14]; 1.31% in [15]; 1.96% in assay [16]; 5.1% in assay [17]; 2.47% in assay [18]. The inhibition in [19] was 5.43%; in assay [20], 2.87%.
`Nc1nc(-c2ccccn2)c(-c2ccc3ncccc3n2)s1`: the inhibition was determined as 1.75% in [1]; 1.32% in assay [2]; 1.89% in assay [3]; 1.07% in [4]; 1.65% in assay [5]; 0.07% in assay [6]. Also, the inhibition in assay [7] worked out at 1.26%; in assay [8], 5.03%; in [9], 2.77%; in assay [10], 1.52%; in assay [11], 4.9%; in [12], 2.73%. The inhibition in assay [13] was 1.17%; in assay [14] it was 2.24%; in assay [15], 3.34%; in assay [16], -0.19%; in assay [17], 0.88%; in assay [18] it was 2.38%. Further, the inhibition in assay [19] turned out to be 4.64%; in assay [20], 2.92%.
For the compound `CCn1c(-c2nonc2N)nc2c(C#CC(C)(C)O)nc(CN3CCCC3)cc21`, the inhibition in assay [1] worked out at 0.46%; in [2], 8.62%; in [3] it was 44.9%; in [4], 2.29%; in assay [5], 6.77%; in [6] it was 3.02%. In addition, the inhibition in [7] worked out at 14.2%; in assay [8], 19.5%; in assay [9], 67.3%; in [10], 3.19%; in assay [11] it was 8.24%; in assay [12] it was 0.19%. The inhibition in assay [13] is 1.41%; in assay [14], 2.28%; in [15] it was 7.85%; in assay [16], 3.25%; in [17], 6.65%; in assay [18], 1.55%. Moreover, the inhibition in [19] was 5.93%; in assay [20], 1.71%.
